# Values without a mark were called inactive. Results filed as inconclusive are left out. Where a call stands in place of a potency, no number is given. The source made the active and inactive calls. Unless noted, calls come from the whole dose curve.
# Legend:
# [1] = Nuclear factor erythroid 2-related factor 2/antioxidant responsive element (Nrf2/ARE) small molecule agonists: qHTS cell viability counter screen in human keratinocytes (AID 1919968; active = well fitted curve in the direction sought with a large enough effect in the repeat runs; an effect the other way counts as inactive or inconclusive; note: nearly all actives have a fitted effect of over 55% in size; note: potency is the fitted concentration of half-maximal effect)
# Method in brief: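 KeratinoSens HaCaT cells, 1,500/well, preincubated 5 h, then exposed to compounds in DMSO for 23 h at 37 C/5% CO2. Viability read as CellTiter-Fluor fluorescence after 1 h, in the same wells as the ARE-luciferase read.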
# [2] = Nuclear factor erythroid 2-related factor 2/antioxidant responsive element (Nrf2/ARE) small molecule agonists: luciferase reporter gene qHTS assay in human keratinocytes (AID 1919969); note: nearly all actives have a fitted effect of over 35% in size; note: potency is the fitted concentration of half-maximal effect
# [3] = target: Gonadotropin-releasing hormone receptor (Homo sapiens) (UniProt P30968); assay: Human gonadotropin-releasing hormone receptor (GnRHR) small molecule agonists, calcium flux assay in GnRHR-HEK293 cells (AID 1920063); note: nearly all actives have a fitted effect of over 35% in size
# Method in brief: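 HEK293 cells stably expressing human GnRHR were dye-loaded for 1 h at 37 C. Compound was added in agonist mode and fluorescence (Ex/Em 480/540) recorded kinetically for 3 min. Fifteen concentrations, triplicates.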
# [4] = target: KiSS-1 receptor (Homo sapiens) (UniProt Q969F8); assay: Human kisspeptin (KISS1R) small molecule agonists, calcium flux assay in KISS1R-HEK293 cells (AID 1920064; active = well fitted curve in the direction sought with a large enough effect in the repeat runs; an effect the other way counts as inactive or inconclusive)
# Method in brief: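 HEK293 cells stably expressing human KISS1R were loaded with calcium dye for 1 h at 37 C, then given compound; fluorescence (Ex/Em 480/540) was read kinetically for 3 min. Fifteen concentrations, triplicate.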
# [5] = G protein-coupled receptor (GPCR) small molecule agonists, calcium flux assay: HEK293 wild type cell line counter screen (AID 1920065)
# Method in brief: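 Wild-type HEK293 cells plated 18 h, loaded with calcium dye 1 h at 37 C, then compounds added in agonist mode (ATP as positive control). Kinetic fluorescence Ex/Em 480/540 recorded 3 min at 1 sec intervals; 15 concentrations, triplicate.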
# [6] = p53 small molecule agonists, cell-based qHTS assay with human liver microsomes (AID 1963577);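 note: p53 response element beta-lactamase reporter cells with liver microsomes plus NADPH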
# Method in brief: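 HLM-supplemented p53RE-bla reporter assay: 16 h compound exposure at 37 C, microsomes and NADPH each 0.5 mg/mL final, read by fluorescence intensity.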
# [7] = p53 small molecule agonists, cell-based qHTS assay with rat liver microsomes (AID 1963578)
# Method in brief: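 Quantitative HTS of the Tox21 10K library: p53RE-bla cells, rat liver microsomes plus NADPH at 0.5 mg/mL final each, 16 h at 37 C, beta-lactamase fluorescence detection.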
# [8] = p53 small molecule agonists, cell-based qHTS assay with human liver microsomes: qHTS cell viability counter screen (AID 1963579); note: nearly all actives have a fitted effect of over 45% in size
# Method in brief: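 Viability of p53RE-bla cells is measured as CellTiter-Glo luminescence following a 16 h, 37 C incubation with compound, liver microsomes from human donors and NADPH.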
# [9] = p53 small molecule agonists, cell-based qHTS assay with rat liver microsomes: qHTS cell viability counter screen (AID 1963580); note: nearly all actives have a fitted effect of over 45% in size
# Method in brief: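 HCT-116 p53RE-bla, 4,000 cells/well, 5 h pre-incubation; cpd + rat liver microsomes 0.5 mg/mL + NADPH 0.5 mg/mL (final); 16 h, 37 C; CellTiter-Glo, 30 min RT; luminescence.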
# [10] = p53 small molecule agonists, cell-based qHTS assay: qHTS cell viability counter screen (AID 1963581); note: nearly all actives have a fitted effect of over 45% in size
# Method in brief: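 p53RE-bla HCT-116 cells, compounds added 5 h after plating and incubated 16 h at 37 C. Cytotoxicity measured in the same wells as intracellular ATP by CellTiter-Glo luminescence after 30 min at room temperature.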
# [11] = target: 5-hydroxytryptamine receptor 2A (Homo sapiens) (UniProt P28223); assay: 5-hydroxytryptamine receptor 2A (HTR2A) small molecule antagonists, cell-based qHTS assay (AID 1963586); note: nearly all actives have a fitted effect of over 45% in size
# Method in brief: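 Antagonist-mode intracellular calcium assay: DOI (4 nM) added after 5 min compound pre-incubation at room temperature to dye-loaded HTR2A-CHO cells. Fluorescence followed for 3 min, sampled every second.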
# [12] = target: 5-hydroxytryptamine receptor 2A (Homo sapiens) (UniProt P28223); assay: 5-hydroxytryptamine receptor 2A (HTR2A) small molecule agonists, cell-based qHTS assay (AID 1963587); note: nearly all actives have a fitted effect of over 30% in size
# Method in brief: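 Kinetic calcium-flux fluorescence (2 min, 1 sec intervals) after compound addition in agonist mode. HTR2A-CHO cells were cultured 18 h, then dye-loaded 1 h at 37 C.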
# [13] = target: Muscarinic acetylcholine receptor M1 (Homo sapiens) (UniProt P11229); assay: Cholinergic receptor muscarinic 1 (CHRM1) small molecule antagonists, cell-based qHTS assay (AID 1963588); note: nearly all actives have a fitted effect of over 40% in size; note: potency is the fitted concentration of half-maximal effect
# Method in brief: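 CHRM1-CHO calcium-flux assay, antagonist mode. Cells were seeded 18 h, dye-loaded 1 h at 37 C and given compound for 5 min at RT, then acetylcholine was added at 50nM. FDSS fluorescence was read 3 min; 15 concentrations, three runs.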
# [14] = target: Muscarinic acetylcholine receptor M1 (Homo sapiens) (UniProt P11229); assay: Cholinergic receptor muscarinic 1 (CHRM1) small molecule agonists, cell-based qHTS assay (AID 1963589); note: nearly all actives have a fitted effect of over 35% in size
# Method in brief: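 CHO cells stably expressing human CHRM1 were loaded with calcium dye for 1 h at 37 C, then compound was added in agonist mode. Intracellular calcium fluorescence was followed kinetically at 1 s intervals. Fifteen concentrations were tested in three independent runs.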
# [15] = target: D(2) dopamine receptor (Homo sapiens) (UniProt P14416); assay: Dopamine D2 receptor (DRD2) small molecule agonists, cell-based qHTS assay (AID 1963594); note: nearly all actives have a fitted effect of over 35% in size; note: potency is the fitted concentration of half-maximal effect
# Method in brief: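 cAMP accumulation in DRD2-HEK293 cells measured by HTRF after 1 h detection; compounds added 10 min before NKH477 (200nM […]) forskolin-analogue stimulation, 30 min at room temperature, with Ro20-1724 present at 0.1 mM final.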
# [16] = target: Beta-2 adrenergic receptor (Homo sapiens) (UniProt P07550); assay: Adrenergic beta2 receptor (ADRB2) small molecule antagonists, cell-based qHTS assay (AID 1963592); note: series mostly up to about 92 µM; nearly all actives have a fitted effect of over 50% in size
# Method in brief: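 Cells (CHO, stable ADRB2 overexpression) incubated 18-20hr at 37C; compounds added from DMSO; agonist mix (1nM isoproterenol, 100uM IBMX, 25uM Ro-20-1724) added; 0.5hr RT; d2-cAMP and anti-cAMP-cryptate added; 1hr RT; 665/615 nm read.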
# [17] = target: D(2) dopamine receptor (Homo sapiens) (UniProt P14416); assay: Dopamine D2 receptor (DRD2) small molecule antagonists, cell-based qHTS assay (AID 1963595; active = well fitted inhibition curve with a large enough effect in the signal ratio in the repeat runs, with a control signal flat; the % refers to the signal ratio)
# Method in brief: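 Readout: HTRF cAMP, cAMP-d2 competing with cellular cAMP for anti-cAMP cryptate, read after 1 h. Cells: DRD2-HEK293. Conditions: 0.1 mM Ro20-1724, 12 nM quinpirole, 200 nM NKH477, 30 min RT.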
# [18] = target: Beta-2 adrenergic receptor (Homo sapiens) (UniProt P07550); assay: Adrenergic beta2 receptor (ADRB2) small molecule agonists, cell-based qHTS assay (AID 1963593);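 note: CHO cells stably overexpressing human ADRB2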
# Method in brief: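 CHO cells stably over-expressing ADRB2 were plated overnight at 37C, then dosed with compounds plus a stimulation mix containing 100uM IBMX and 25uM Ro-20-1724 for 0.5hr at room temperature. cAMP was measured by HTRF competition, 1hr.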
# [19] = cAMP Responsive Elements (CRE) small molecule agonists, cell-based qHTS assay (AID 1963590); note: potency is the fitted concentration of half-maximal effect
# Method in brief: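 CRE-bla HEK 293T cells, 2,000/well in DMEM with 10% dialyzed FBS and 25 mM HEPES, pre-incubated 18 h at 37 C, then exposed to compound 3 h at 37 C. Beta-lactamase reporter read with LiveBLAzer B/G FRET substrate after 2 h at room temperature.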
# [20] = cAMP Responsive Elements (CRE) small molecule antagonists, cell-based qHTS assay (AID 1963591; active = well fitted inhibition curve with a large enough effect in the signal ratio in the repeat runs, not every such curve was filed as active; the % refers to the signal ratio)
# Method in brief: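 CRE-bla HEK293T cells plated 18 h, then given compound plus NKH477 at 0.25 uM final for 3 h at 37C. Beta-lactamase reporter read with LiveBLAzer B/G FRET substrate after 2 h at room temperature.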
# D(2) dopamine receptor (Homo sapiens), sequence (P14416 whole entry, looked up): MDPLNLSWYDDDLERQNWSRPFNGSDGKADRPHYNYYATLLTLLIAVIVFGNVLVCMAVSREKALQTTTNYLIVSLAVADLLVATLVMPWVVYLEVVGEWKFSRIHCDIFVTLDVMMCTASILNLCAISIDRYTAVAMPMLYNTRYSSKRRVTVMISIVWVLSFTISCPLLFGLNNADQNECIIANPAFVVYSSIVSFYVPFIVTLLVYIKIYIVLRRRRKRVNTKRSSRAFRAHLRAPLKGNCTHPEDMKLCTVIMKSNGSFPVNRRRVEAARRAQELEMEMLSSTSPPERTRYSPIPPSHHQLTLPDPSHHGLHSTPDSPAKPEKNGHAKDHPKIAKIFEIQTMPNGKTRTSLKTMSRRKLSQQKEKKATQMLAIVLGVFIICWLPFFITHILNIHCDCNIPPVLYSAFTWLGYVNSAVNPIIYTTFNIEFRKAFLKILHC
# KiSS-1 receptor (Homo sapiens), sequence (Q969F8 whole entry, looked up): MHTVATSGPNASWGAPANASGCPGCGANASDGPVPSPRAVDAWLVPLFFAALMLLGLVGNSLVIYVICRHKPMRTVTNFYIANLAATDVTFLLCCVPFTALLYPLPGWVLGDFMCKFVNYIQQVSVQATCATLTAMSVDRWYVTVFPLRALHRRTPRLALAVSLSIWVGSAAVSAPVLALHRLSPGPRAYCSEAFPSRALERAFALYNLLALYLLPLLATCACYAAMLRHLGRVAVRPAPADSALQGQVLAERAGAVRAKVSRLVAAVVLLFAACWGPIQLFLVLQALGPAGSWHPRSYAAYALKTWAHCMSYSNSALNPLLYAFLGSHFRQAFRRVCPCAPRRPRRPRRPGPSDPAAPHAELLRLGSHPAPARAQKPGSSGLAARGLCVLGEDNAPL
# Beta-2 adrenergic receptor (Homo sapiens), sequence (P07550 whole entry, looked up): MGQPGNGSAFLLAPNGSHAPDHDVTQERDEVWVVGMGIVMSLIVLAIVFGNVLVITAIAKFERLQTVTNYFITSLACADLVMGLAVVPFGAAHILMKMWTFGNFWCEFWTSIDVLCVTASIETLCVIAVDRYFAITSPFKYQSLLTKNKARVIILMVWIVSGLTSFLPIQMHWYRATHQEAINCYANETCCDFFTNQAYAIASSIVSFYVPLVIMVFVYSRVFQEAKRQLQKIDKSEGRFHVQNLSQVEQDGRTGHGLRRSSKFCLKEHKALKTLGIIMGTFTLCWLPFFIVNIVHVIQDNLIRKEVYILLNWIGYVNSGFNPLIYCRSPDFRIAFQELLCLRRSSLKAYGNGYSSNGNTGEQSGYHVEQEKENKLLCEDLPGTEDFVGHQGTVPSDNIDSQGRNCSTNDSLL
# Muscarinic acetylcholine receptor M1 (Homo sapiens), sequence (P11229 whole entry, looked up): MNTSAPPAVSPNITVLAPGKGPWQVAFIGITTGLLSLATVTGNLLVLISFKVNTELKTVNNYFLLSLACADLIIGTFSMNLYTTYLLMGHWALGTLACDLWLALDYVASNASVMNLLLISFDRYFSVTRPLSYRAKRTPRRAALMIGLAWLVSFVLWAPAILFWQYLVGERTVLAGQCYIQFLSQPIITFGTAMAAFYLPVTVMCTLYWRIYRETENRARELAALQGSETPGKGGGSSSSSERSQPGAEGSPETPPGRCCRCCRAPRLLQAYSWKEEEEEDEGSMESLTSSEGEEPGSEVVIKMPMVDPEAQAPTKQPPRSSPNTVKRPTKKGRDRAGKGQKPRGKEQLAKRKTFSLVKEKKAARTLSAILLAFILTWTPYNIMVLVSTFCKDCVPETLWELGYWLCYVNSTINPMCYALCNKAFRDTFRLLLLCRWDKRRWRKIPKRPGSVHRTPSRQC
# Gonadotropin-releasing hormone receptor (Homo sapiens), sequence (P30968 whole entry, looked up): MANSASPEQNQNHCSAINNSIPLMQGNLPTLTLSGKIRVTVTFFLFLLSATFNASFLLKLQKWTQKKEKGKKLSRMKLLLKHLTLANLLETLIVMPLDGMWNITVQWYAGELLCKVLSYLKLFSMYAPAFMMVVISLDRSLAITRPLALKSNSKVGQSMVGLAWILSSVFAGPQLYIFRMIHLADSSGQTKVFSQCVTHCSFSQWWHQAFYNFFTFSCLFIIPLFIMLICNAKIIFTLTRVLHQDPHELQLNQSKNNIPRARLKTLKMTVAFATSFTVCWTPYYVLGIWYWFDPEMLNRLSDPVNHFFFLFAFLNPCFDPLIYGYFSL
# 5-hydroxytryptamine receptor 2A (Homo sapiens), sequence (P28223 whole entry, looked up): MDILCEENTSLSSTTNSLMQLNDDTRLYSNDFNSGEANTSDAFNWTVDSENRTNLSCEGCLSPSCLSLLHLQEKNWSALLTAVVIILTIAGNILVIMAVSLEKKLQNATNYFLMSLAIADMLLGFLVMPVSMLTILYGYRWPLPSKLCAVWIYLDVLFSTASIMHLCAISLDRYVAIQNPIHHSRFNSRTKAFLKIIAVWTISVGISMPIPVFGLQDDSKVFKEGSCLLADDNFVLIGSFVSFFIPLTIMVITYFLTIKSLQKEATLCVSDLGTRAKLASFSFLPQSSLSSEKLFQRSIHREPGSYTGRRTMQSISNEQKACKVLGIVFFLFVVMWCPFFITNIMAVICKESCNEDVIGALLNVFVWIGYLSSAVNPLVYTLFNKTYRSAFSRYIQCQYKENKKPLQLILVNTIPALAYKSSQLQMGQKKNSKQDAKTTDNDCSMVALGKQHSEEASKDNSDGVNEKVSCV
SMILES,Potency [1],Potency [2],Potency [3],outcome [4],outcome [5],Potency [6],Potency [7],Potency [8],Potency [9],Potency [10],Potency [11],Potency [12],Potency [13],Potency [14],Potency [15],Potency [16],Potency [17],Potency [18],Potency [19],Potency [20]
Cc1nc(-c2ccc(OCC(C)C)c(C#N)c2)sc1C(=O)O,inactive,0.0531 µM (active),inactive,inactive,inactive,inactive,inactive,inactive,inactive,inactive,inactive,inactive,inactive,inactive,inactive,–,–,–,–,–
Cc1cc(SC2=C(O)C[C@@](CCc3ccc(N)cc3)(C(C)C)OC2=O)c(C(C)(C)C)cc1CO,inactive,inactive,inactive,inactive,inactive,inactive,inactive,inactive,inactive,inactive,inactive,inactive,inactive,inactive,inactive,inactive,inactive,–,–,–
Cc1nc(C2CCCCC2)c(-c2ccc(S(N)(=O)=O)c(F)c2)o1,inactive,inactive,inactive,inactive,inactive,inactive,inactive,inactive,inactive,inactive,inactive,inactive,inactive,inactive,inactive,inactive,–,inactive,–,–
Nc1nc(Cl)nc2c1ncn2[C@@H]1O[C@H](CO)[C@@H](O)[C@@H]1F,inactive,inactive,inactive,inactive,inactive,inactive,inactive,inactive,inactive,inactive,inactive,inactive,inactive,–,0.422 µM (active),–,inactive,–,29.8 µM (active),inactive
Nc1ccc(Cl)c([N+](=O)[O-])c1,inactive,54.5 µM (active),inactive,inactive,inactive,inactive,inactive,inactive,inactive,inactive,inactive,inactive,inactive,inactive,inactive,inactive,inactive,inactive,–,inactive
CCOC(=O)C1=NN(c2ccc(Cl)cc2Cl)C(C)(C(=O)OCC)C1 (configuration not stated),inactive,inactive,inactive,inactive,inactive,inactive,inactive,inactive,inactive,inactive,inactive,inactive,–,inactive,inactive,inactive,inactive,–,inactive,inactive
C=C/C(C)=C/C/C=C(\C)CCC=C(C)C,inactive,68.6 µM (active),inactive,inactive,inactive,inactive,inactive,inactive,inactive,inactive,inactive,inactive,inactive,inactive,inactive,inactive,inactive,inactive,–,–
COc1c(N2C[C@@H]3CCCN[C@@H]3C2)c(F)cc2c(=O)c(C(=O)O)cn(C3CC3)c12,inactive,inactive,inactive,inactive,inactive,inactive,inactive,inactive,inactive,inactive,inactive,inactive,6.5 µM (active),–,–,–,inactive,–,inactive,inactive
Cc1cccc(CN2CCN(C(c3ccccc3)c3ccc(Cl)cc3)CC2)c1 (configuration not stated),18.8 µM (active),inactive,inactive,inactive,inactive,inactive,inactive,inactive,inactive,inactive,–,inactive,–,–,inactive,inactive,inactive,inactive,inactive,inactive
c1cc(N(CC2CO2)CC2CO2)ccc1Cc1ccc(N(CC2CO2)CC2CO2)cc1 (configuration not stated),43.3 µM (active),21.7 µM (active),inactive,inactive,inactive,inactive,inactive,inactive,inactive,inactive,–,inactive,–,inactive,inactive,inactive,inactive,–,–,–
CCCCCCCCCCCSCC(=O)O,inactive,inactive,inactive,inactive,inactive,inactive,inactive,inactive,inactive,inactive,–,inactive,inactive,inactive,–,inactive,inactive,inactive,–,–
CCOC(=O)COC(=O)c1ccccc1C(=O)OCC,inactive,inactive,inactive,inactive,inactive,inactive,inactive,inactive,inactive,inactive,–,inactive,–,inactive,inactive,–,inactive,–,–,–
O=NN(CCCl)C(=O)NCCCl,inactive,inactive,inactive,inactive,inactive,inactive,inactive,inactive,inactive,inactive,–,–,–,–,inactive,inactive,inactive,inactive,inactive,inactive
CCOc1ccccc1O,inactive,inactive,inactive,inactive,inactive,inactive,inactive,inactive,inactive,inactive,inactive,inactive,–,–,inactive,inactive,inactive,inactive,–,inactive
